# Laboratory results as given in the supplement of paper PMC8975748.
# Structures can show the parent of a compound that is named as a salt.
# Tested on: Saccharomyces cerevisiae BY4741 SeMeCo community
# Assay: z-score of subpopulation abundance vs DMSO median, subpopulation auxotrophic for M; higher = larger share of this subpopulation than in DMSO controls
# Settings: 10 µM; 24 h; SM minimal medium; subpopulation (auxotrophy): M
# Experimental: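 Fluorescent four-plasmid SeMeCo (self-establishing metabolically cooperating S. cerevisiae BY4741 community; plasmids pH-mRuby2, pL-mWasabi, pU-eCFP, pM-TagRFP657) was grown 24 h in minimal SM medium with each Selleck FDA-approved drug at 10 µM in 384-well plates. Cells were fixed and imaged by high-content confocal microscopy. For each auxotrophic subpopulation (and the prototroph), a z-score gives the deviation from the DMSO vehicle-control population median.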
row,Structure (SMILES),z-score of subpopulation abundance
1,CN1[C@@H]2CC[C@H]1C[C@@H](OC(=O)c1c[nH]c3ccccc13)C2 [Tropisetron],1.72
2,CC(=O)OCC(COC(C)=O)OC(C)=O [Triacetin],-0.16
3,N#Cc1ccc2[nH]cc(CCCCN3CCN(c4ccc5oc(C(N)=O)cc5c4)CC3)c2c1 [Vilazodone],0.28
4,C[C@H]1[C@H](NC(=O)/C(=N\OC(C)(C)C(=O)O)c2csc(N)n2)C(=O)N1S(=O)(=O)O [Aztreonam],0.26
5,CCn1cc(C(=O)O)c(=O)c2ccc(C)nc21 [Nalidixic acid],-1.04
6,Cc1nnc(SCC2=C(C(=O)O)N3C(=O)[C@@H](NC(=O)Cn4cc(Cl)c(=O)c(Cl)c4)[C@H]3SC2)s1 [Cefazedone],0.65
7,CCCN1CCCC[C@H]1C(=O)Nc1c(C)cccc1C [Ropivacaine],0.5
8,O=C(Cn1cnnn1)N[C@@H]1C(=O)N2C(C(=O)O)=C(CSc3nncs3)CS[C@H]12 [Ceftezole],-1.1
9,CO/N=C(\C(=O)N[C@@H]1C(=O)N2C(C(=O)OC(C)OC(C)=O)=C(COC(N)=O)CS[C@H]12)c1ccco1 (stereo not given in full) [Cefuroxime axetil],-0.61
10,CC(C)(O/N=C(\C(=O)N[C@@H]1C(=O)N2C(C(=O)[O-])=C(C[n+]3ccccc3)CS[C@H]12)c1csc(N)n1)C(=O)O [Ceftazidime],-0.44
11,O=C(CCCN1CC=C(n2c(=O)[nH]c3ccccc32)CC1)c1ccc(F)cc1 [Droperidol],0.67
12,O=C(O[C@H]1CN2CCC1CC2)N1CCc2ccccc2[C@@H]1c1ccccc1 [Solifenacin succinate],0.77
13,COc1ccccc1OCC(O)CN1CCN(CC(=O)Nc2c(C)cccc2C)CC1 (stereo not given) [Ranolazine],0.23
14,CC(C)c1c(C(=O)Nc2ccccc2)c(-c2ccccc2)c(-c2ccc(F)cc2)n1CC[C@@H](O)C[C@@H](O)CC(=O)O [Atorvastatin Calcium],0.46
15,Cc1noc(NS(=O)(=O)c2ccc(N)cc2)c1C [Sulfisoxazole],0.18
16,C[C@@H](O)[C@H]1C(=O)N2C(C(=O)[O-])=C(SC3Cn4cnc[n+]4C3)[C@H](C)[C@H]12 (stereo not given in full) [Biapenem],1.3
17,CN[C@@H]1[C@@H](O[C@H]2O[C@H](CO)[C@@H](N)[C@H](O)[C@H]2O)OC2C[C@@H](N)[C@@H](O[C@H]3[C@H](O)[C@@H](O)[C@H](N)C[C@@H]3N)OC2[C@@H]1O (stereo not given in full) [Apramycin Sulfate],-0.24
18,COc1cc(C(C)=O)ccc1OCCCN1CCC(c2noc3cc(F)ccc23)CC1 [Iloperidone],0.33
19,Cc1ncc([N+](=O)[O-])n1CC(O)CCl (stereo not given) [Ornidazole],1.05
20,CN[C@@H]1[C@H](O)[C@H](NC)[C@H]2O[C@@]3(O)C(=O)C[C@@H](C)O[C@H]3O[C@@H]2[C@H]1O [Spectinomycin 2HCl],-0.21

row,Structure (SMILES),z-score of subpopulation abundance
1,CC(C)(C)CC(C)(C)c1ccc(OCCOCC[N+](C)(C)Cc2ccccc2)cc1 [Benzethonium Chloride],-2.12
2,CCOC(=O)C1=C[C@@H](OC(CC)CC)[C@H](NC(C)=O)[C@@H](N)C1 [Oseltamivir Phosphate],-0.5
3,O=C(Cn1ccnc1[N+](=O)[O-])NCc1ccccc1 [Benznidazole],-0.28
4,NC[C@H]1O[C@H](O[C@H]2[C@H](O[C@@H]3O[C@H](CO)[C@@H](O)[C@H]3O)[C@@H](O)[C@H](N)C[C@@H]2N)[C@H](N)[C@@H](O)[C@@H]1O [Ribostamycin Sulfate],-0.49
5,Nc1ccc(S(=O)(=O)c2ccc(N)cc2)cc1 [Dapson],0.68
6,CN1CCc2cc3c(cc2C(=O)Cc2ccc4c(c2C1)OCO4)OCO3 [Protopine],-0.25
7,CN[C@H](CC(C)C)C(=O)N[C@H]1C(=O)N[C@@H](CC(N)=O)C(=O)N[C@H]2C(=O)N[C@H]3C(=O)N[C@H](C(=O)N[C@H](C(=O)O)c4cc(O)cc(O)c4-c4cc3ccc4O)[C@H](O)c3ccc(c(Cl)c3)Oc3cc2cc(c3O[C@@H]2O[C@H](CO)[C@@H](O)[C@H](O)[C@H]2O[C@H]2C[C@](C)(N)[C@H](O)[C@H](C)O2)Oc2ccc(cc2Cl)[C@H]1O [Vancomycin],-0.82
8,OB1OCc2cc(F)ccc21 [Tavaborole (AN-2690)],1
9,Nc1nc2c(ncn2COC(CO)CO)c(=O)[nH]1 [Ganciclovir],0.43
10,CCOC(=O)C1=C(C)NC(C)=C(C(=O)OC)C1c1cccc(Cl)c1Cl (stereo not given) [Felodipine],3.86
11,O=C1CCc2cc(OCCCCc3nnnn3C3CCCCC3)ccc2N1 [Cilostazol],-0.68
12,Cc1cc(=O)n(-c2ccccc2)n1C [Antipyrine],0.62
13,CC1(C)CC[C@]2(C(=O)O)CC[C@]3(C)C(=CC[C@@H]4[C@@]5(C)CC[C@H](O)C(C)(C)[C@@H]5CC[C@]43C)[C@@H]2C1 [Oleanolic Acid],0.25
14,CCC1(c2ccccc2)C(=O)NCNC1=O [Primidone],0.8
15,COc1ccc([C@@H]2Sc3ccccc3N(CCN(C)C)C(=O)[C@@H]2OC(C)=O)cc1 [Diltiazem HCl],-0.12
16,CN1C[C@@H]2C[C@H]1CN2c1cc2c(cc1F)c(=O)c(C(=O)O)cn2C1CC1 [Danofloxacin Mesylate],0.03
17,O=C(O)c1ccccc1O [Salicylic acid],-0.07
18,O=C(O)c1cn(-c2ccc(F)cc2)c2cc(N3CCNCC3)c(F)cc2c1=O [Sarafloxacin HCl],-0.64
19,C#C[C@]1(O)CC[C@H]2[C@@H]3CCc4cc(O)ccc4[C@H]3CC[C@@]21C [Ethinyl Estradiol],0.05
20,COc1ccc(C(C)=O)c(O)c1 [Paeonol],-0.69
